These results are taken from PubChem BioAssay (Tox21).

Assay [1] in a line: qHTS assay to identify small molecule agonists of the peroxisome proliferator-activated receptor delta (PPARd) signaling pathway - cell viability counter screen (AID 743211). Further: nearly all actives have a fitted effect of over 55% in size. Summed up: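 Luminescent ATP viability assay (CellTiter-Glo, 30 min RT) in UAS-bla HEK293H cells carrying the PPAR delta reporter construct, 3000 cells/well, after a 17 h compound treatment at 37 C.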
Assay [2] has as its target Peroxisome proliferator-activated receptor delta (Homo sapiens) (UniProt Q03181). The assay can be described thus: qHTS assay to identify small molecule agonists of the peroxisome proliferator-activated receptor delta (PPARd) signaling pathway (AID 743212; calls by dose curve). Summed up:
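GeneBLAzer UAS-bla HEK293H cells carrying a PPARδ construct were exposed to compounds at 37 °C. Beta-lactamase activity was read by FRET fluorescence after 2 h at room temperature with LiveBLAzer B/G substrate.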
(In general: qHTS replaces the single test concentration by a dilution series.)

Assay [3] can be described thus: qHTS assay to identify small molecule antagonists of the peroxisome proliferator-activated receptor delta (PPARd) signaling pathway - cell viability counter screen (AID 743213). Further: nearly all actives have a fitted effect of over 50% in size. Summed up:
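HEK293H PPARd UAS-bla cells, 5 h pre-incubation, compound + L165041 300 nM final, 17 h 37 C; B/G FRET substrate 2 h RT; then CellTiter-Glo 30 min RT, luminescence.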

In assay [4] the target is Peroxisome proliferator-activated receptor delta (Homo sapiens) (UniProt Q03181). As to the kind of experiment: qHTS assay to identify small molecule antagonists of the peroxisome proliferator-activated receptor delta (PPARd) signaling pathway (AID 743215; active means well fitted inhibition curve with a large enough effect in the signal ratio in the repeat runs, not every such curve was filed as active; the % refers to the signal ratio;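 further: cells stimulated with agonist L165041 at 300 nM final during compound exposure; series mostly up to about 62 µM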). Summed up:
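Read-out is beta-lactamase FRET fluorescence, measured 2 h after substrate addition at room temperature. Beforehand, UAS-bla HEK293H cells carrying the PPARd reporter were exposed to compounds with L165041 at 300 nM final for 17 h at 37 C.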

Assay [5] concerns the target Bile acid receptor (Homo sapiens) (UniProt Q96RI1). The assay can be described thus: qHTS assay to identify small molecule antagonists of the farnesoid-X-receptor (FXR) signaling pathway (AID 743217; active means well fitted inhibition curve with a large enough effect in the signal ratio in the repeat runs, not every such curve was filed as active; the % refers to the signal ratio). Summed up: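 HEK 293T FXR-UAS-bla, 5000 cells/well; compound + CDCA 50 uM final; 16 h, 37 °C; B/G FRET substrate 2 h RT; fluorescence.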
The nature of assay [6]: qHTS assay to identify small molecule agonists of the farnesoid-X-receptor (FXR) signaling pathway - cell viability counter screen (AID 743218). Further: nearly all actives have a fitted effect of over 45% in size. In short, it runs like this: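 HEK 293T FXR-bla cells; 5 h pre-incubation, 16 h compound exposure at 37 C; LiveBLAzer substrate 2 h RT, then CellTiter-Glo 30 min RT, luminescence.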
Assay [7] addresses Bile acid receptor (Homo sapiens) (UniProt Q96RI1). The assay can be described thus: qHTS assay to identify small molecule agonists of the farnesoid-X-receptor (FXR) signaling pathway (AID 743220; active means well fitted activation curve with a large enough effect in the signal ratio in the repeat runs, not every such curve was filed as active; the % refers to the signal ratio). In short, it runs like this:
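Beta-lactamase reporter under UAS control in GeneBLAzer FXR HEK 293T cells (5000/well) measured with LiveBLAzer FRET substrate after 2 h at room temperature. Compound exposure lasted 16 h at 37C.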

The nature of assay [8]: qHTS assay to identify small molecule antagonists of the farnesoid-X-receptor (FXR) signaling pathway - cell viability counter screen (AID 743221; active means well fitted cell-killing curve with a large enough effect in the repeat runs, not every such curve was filed as active; further: nearly all actives have a fitted effect of over 50% in size; further: potency means the concentration at half of the fitted maximal effect). Summed up:
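In GeneBLAzer FXR-UAS-bla HEK 293T cells stimulated with 50 uM chenodeoxycholic acid (final), compounds acted for 16 h at 37 C. Viability was assessed afterwards by CellTiter-Glo luminescence.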

The target of assay [9] is Vitamin D3 receptor (Homo sapiens) (UniProt P11473). As to the kind of experiment: qHTS assay to identify small molecule agonists of the vitamin D receptor (VDR) signaling pathway (AID 743222; calls by dose curve). Summed up:
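VDR-bla cells, 2,000/well; 4 h preincubation 37C; cpd (DMSO) 16 h; LiveBLAzer B/G substrate 2 h RT; fluorescence intensity read.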

Assay [10] has the same target. As to the kind of experiment: qHTS assay to identify small molecule antagonists of the vitamin D receptor (VDR) signaling pathway (AID 743223; active means well fitted inhibition curve with a large enough effect in the signal ratio in the repeat runs, not every such curve was filed as active; the % refers to the signal ratio). Summed up:
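Agonist 1alpha,25-dihydroxyvitamin D3 (3 nM in well) was added with each compound to VDR-bla cells preincubated 4 h. Cells stood 16 h at 37C, then FRET substrate 2 h at room temperature; fluorescence intensity recorded.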

Where “and” joins values, the source holds several entries; their conditions need not be identical. Equal entries are not always repeated. Results filed as inconclusive are left out. Where a structure was tested more than once in an assay, its records may differ in their call. Calls of active or inactive are those of the source. Unless noted, the call rests on the fitted dose curve; in most records, active means well fitted curve in the direction sought with a large enough effect in the repeat runs; inconclusive means weak or mixed curves; inactive means no such curve, though single readings can be large; an effect the other way counts as inactive or inconclusive.

Chain of Vitamin D3 receptor (Homo sapiens) (P11473 whole entry, looked up): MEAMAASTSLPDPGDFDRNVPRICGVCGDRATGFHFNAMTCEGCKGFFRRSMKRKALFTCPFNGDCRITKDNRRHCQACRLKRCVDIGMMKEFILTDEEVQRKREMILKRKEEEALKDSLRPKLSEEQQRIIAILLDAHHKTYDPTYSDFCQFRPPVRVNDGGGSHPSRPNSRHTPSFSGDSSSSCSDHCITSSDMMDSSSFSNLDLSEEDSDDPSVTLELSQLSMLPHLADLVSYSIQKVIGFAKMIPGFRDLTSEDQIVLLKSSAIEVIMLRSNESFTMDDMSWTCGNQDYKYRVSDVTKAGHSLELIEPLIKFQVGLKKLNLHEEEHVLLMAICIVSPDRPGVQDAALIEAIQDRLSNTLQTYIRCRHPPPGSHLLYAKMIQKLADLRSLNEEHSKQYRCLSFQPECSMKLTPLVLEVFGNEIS
Chain of Bile acid receptor (Homo sapiens) (Q96RI1 whole entry, looked up): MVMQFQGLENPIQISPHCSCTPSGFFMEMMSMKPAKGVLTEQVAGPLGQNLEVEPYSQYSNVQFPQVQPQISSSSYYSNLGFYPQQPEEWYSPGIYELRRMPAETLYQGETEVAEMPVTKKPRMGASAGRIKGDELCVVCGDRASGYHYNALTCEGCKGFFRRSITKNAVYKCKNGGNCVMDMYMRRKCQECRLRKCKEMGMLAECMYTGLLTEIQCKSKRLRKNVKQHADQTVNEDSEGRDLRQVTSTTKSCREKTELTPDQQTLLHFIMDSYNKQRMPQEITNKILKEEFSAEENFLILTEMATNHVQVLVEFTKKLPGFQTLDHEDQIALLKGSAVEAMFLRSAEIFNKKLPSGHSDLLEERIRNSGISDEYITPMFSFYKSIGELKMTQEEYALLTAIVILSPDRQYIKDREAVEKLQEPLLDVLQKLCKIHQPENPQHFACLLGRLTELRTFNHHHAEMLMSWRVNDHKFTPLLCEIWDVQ
Chain of Peroxisome proliferator-activated receptor delta (Homo sapiens) (Q03181 whole entry, looked up): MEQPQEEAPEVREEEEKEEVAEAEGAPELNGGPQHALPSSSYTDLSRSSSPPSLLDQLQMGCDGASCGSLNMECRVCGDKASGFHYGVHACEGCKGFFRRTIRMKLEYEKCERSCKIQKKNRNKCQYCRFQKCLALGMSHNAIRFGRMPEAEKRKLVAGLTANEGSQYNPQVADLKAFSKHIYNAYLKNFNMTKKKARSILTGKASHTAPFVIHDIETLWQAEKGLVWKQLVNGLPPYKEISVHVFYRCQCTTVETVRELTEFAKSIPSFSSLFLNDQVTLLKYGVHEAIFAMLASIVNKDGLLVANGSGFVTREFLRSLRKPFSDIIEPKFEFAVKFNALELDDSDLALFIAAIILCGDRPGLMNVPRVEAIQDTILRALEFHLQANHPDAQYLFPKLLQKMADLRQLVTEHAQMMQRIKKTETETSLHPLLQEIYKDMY

`Cc1ccc2oc(=O)ccc2c1`: the compound was classed as inactive in assay [1], in [2], in assay [3], in [5], in [7] and in assay [9]. Moreover, the call in [10] was inactive. The Potency result in [4], in [6] and in assay [8] was “inactive” throughout.
On to `CC(C)(C)[C@@H](O)[C@@H](Cc1ccc(Cl)cc1)n1cncn1`, for which the call in assay [1], in assay [2], in [3], in [5], in [7] and in assay [9] was inactive. Further, the compound was called inactive in assay [10]. The Potency result in assay [4], in assay [6] and in assay [8] was “inactive” in each case.
With `CC(=O)OCC(=O)[C@@]12N=C(C)O[C@@H]1C[C@H]1[C@@H]3CCC4=CC(=O)C=C[C@]4(C)[C@H]3[C@@H](O)C[C@@]12C`, the outcome in [1], in assay [2], in assay [3], in assay [9] and in assay [10] was inactive. In addition, the Potency result in [4], in assay [6] and in assay [8] was “inactive” each time.
In the case of `O=C(O)c1ccccc1C(c1ccc(O)cc1)c1ccc(O)cc1`, the outcome in [1], in assay [2] and in assay [3] was inactive. Moreover, the Potency entry in assay [4], in assay [6] and in assay [8] was “inactive” throughout.
On to `CCCCCCCCCCCCCCCO`, for which the compound was classed as inactive in assay [1], in assay [2], in assay [3], in [5], in assay [7] and in [9]. Also, the Potency entry in [4], in assay [6] and in assay [8] was “inactive” each time.
Turning to `O=C(Oc1ccccc1)c1ccccc1`, the call in assay [1], in assay [2], in assay [3], in [5] and in [7] was inactive. The Potency entry in assay [4], in [6] and in [8] was “inactive” throughout.
With `c1ccc(OCCOc2ccccc2)cc1`, the compound was called inactive in [1], in assay [2], in [3] and in assay [9]. In addition, the Potency entry in [4], in assay [6] and in [8] was “inactive” in each case.
With `O=S(=O)(O)c1ccc2ccccc2c1`, the outcome in assay [1], in assay [2], in [3], in assay [5], in assay [7] and in [10] was inactive. The Potency result in assay [4] and in [6] was “inactive” each time. The Potency result in assay [8] is “inactive and 34.8 µM (active)”.
In the case of `CC1CCC(C(C)C)C(O)C1` (stereo unspecified), the compound was called inactive in [1], in [2], in [3], in assay [5] and in assay [7]. Also, the Potency result in assay [4], in assay [6] and in assay [8] was “inactive” in each case.
For `CC(c1cc2ccccc2s1)N(O)C(N)=O` (stereo unspecified), the result in assay [1], in assay [2], in [3] and in assay [9] was inactive. Further, the Potency result in assay [4], in [6] and in assay [8] was “inactive” throughout.
`CCCC(C)=O`: the compound was called inactive in [1], in [2], in assay [3], in [5] and in [7]. The Potency result in assay [4], in [6] and in assay [8] was “inactive” throughout.
Regarding `CCOC(=O)NNc1nncc2ccccc12`, the result in assay [1], in assay [2], in [3], in assay [5], in [7] and in assay [10] was inactive. For the same compound, the Potency result in assay [4] and in [8] was “inactive” each time.
For the compound `CCCCCC1=CCCC1=O`, the compound was classed as inactive in [1], in assay [2], in assay [3], in assay [5], in assay [7] and in assay [9]. For the same compound, the result in assay [10] was inactive. The Potency entry in assay [4], in assay [6] and in assay [8] was “inactive” each time.
In the case of `O=C1CCC(N2C(=O)c3ccccc3C2=O)C(=O)N1` (stereo unspecified), the result in [1], in assay [2] and in assay [3] was inactive. In addition, the Potency result in [4], in [6] and in [8] was “inactive” each time.
For the compound `COS(C)(=O)=O`, the compound was classed as inactive in [1], in assay [2], in assay [3] and in [10]. The Potency result in assay [4], in assay [6] and in assay [8] was “inactive” throughout.
For the compound `CC(C)(N)CO`, the outcome in assay [1], in assay [2], in [5], in [7] and in assay [10] was inactive. Further, the Potency entry in assay [4], in assay [6] and in assay [8] was “inactive” each time.
As for `CCCCC(CC)COC(=O)CCCCC(=O)OCC(CC)CCCC` (stereo unspecified), the result in [1], in assay [2], in assay [5] and in assay [7] was inactive. The Potency result in assay [4], in assay [6] and in assay [8] was “inactive” in each case.
With `COc1cc(Cc2cnc(N)nc2N)cc(OC)c1OC`, the result in assay [1], in assay [2], in [3], in [9] and in assay [10] was inactive. Further, the Potency entry in [4], in assay [6] and in [8] was “inactive” in each case.
As to `CCCCC(CC)COC(=O)C(C#N)=C(c1ccccc1)c1ccccc1` (stereo unspecified), the call in [1], in assay [2], in assay [3], in [9] and in [10] was inactive. Also, the Potency entry in assay [4], in assay [6] and in [8] was “inactive” throughout.
Regarding `C[C@H]1C[C@@H]2[C@H]([C@@H](O)C[C@@]3(C)[C@H]2CC[C@]3(O)C(=O)CO)[C@@]2(C)C=CC(=O)C=C12`, the compound was classed as inactive in [1] and in [2]. Further, the Potency entry in assay [4], in assay [6] and in [8] was “inactive” each time.
Take `O=C(OCCOCCOC(=O)c1ccccc1)c1ccccc1`: the result in [1], in assay [2], in assay [5] and in assay [7] was inactive. For the same compound, the Potency entry in assay [4], in assay [6] and in assay [8] was “inactive” in each case.
Regarding `CN(C)CCC(c1ccccc1)c1ccccn1` (stereo unspecified), the outcome in assay [1], in assay [2], in assay [3], in [9] and in [10] was inactive. The Potency entry in assay [6] and in [8] was “inactive” each time.
On to `CCCCCCCC(=O)OC`, for which the call in assay [1], in assay [2], in [3] and in assay [10] was inactive. In addition, the Potency entry in assay [4], in assay [6] and in assay [8] was “inactive” each time.
Consider `O=C(O)CC(C(=O)O)C(CC(=O)O)C(=O)O` (stereo unspecified), for which the call in [1], in assay [2], in [5], in assay [7] and in [9] was inactive. The Potency entry in assay [4], in [6] and in [8] was “inactive” throughout.
For `Cc1cnc(C(=O)NCCc2ccc(S(=O)(=O)NC(=O)NC3CCCCC3)cc2)cn1`, the call in assay [1], in [2] and in assay [3] was inactive. The Potency entry in assay [6] and in assay [8] was “inactive” in each case.
